Results from PubChem BioAssay (EPA / NIEHS).
Where “and” joins values, the source holds several entries; their conditions need not be identical. Equal entries are not always repeated. Inconclusive results are not listed. Calls of active or inactive are those of the source. The calls were made as follows, unless noted: active = hit-call score of the fitted dose curve at least 0.9, where 1 is the maximum; inactive = score below 0.9.

Assays:
[1] = CCTE_Deisenroth_5AR_NBTE_donor: CCTE's 5alpha-reductase NanoBRET Target Engagement Assay […], Deisenroth Lab (AID 2284319); settings: actives raise or lower the signal
Procedure, shortened: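 HEK293T cells were reverse transfected with an SRD5A2-NanoLuc vector for 20 h, exposed to test chemical (8 points, 10 nM - 29.9 uM) for 3 h, then testosterone tracer for 2 h more. Donor luminescence (460 nm) was read; bidirectional fit versus DMSO.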

[2] = CCTE_Deisenroth_5AR_NBTE_acceptor: CCTE's 5alpha-reductase NanoBRET Target Engagement Assay - Autofluorescence Screen, Deisenroth Lab (AID 2284321); settings: actives raise or lower the signal;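 also: compound fluorescence in the acceptor channel under 460 nm excitation flags autofluorescence artifacts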
Procedure, shortened: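 Acceptor fluorescence intensity was read as an artifact-detection endpoint. Test chemicals at an assumed nominal 100 uM were excited at 460 nm across three independent runs. Activity was fitted bidirectionally against DMSO.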

[3] = TAMU_PeakParms_SingleDonor1434_Asystole: Texas A&M University (TAMU) 1.5-hr Human Induced Pluripotent Stem Cell (iPSC)-derived Cardiomyocytes Calcium (Ca+2) Flux Assay for Cardiotoxicity: Asystole (quiescence of beating) (AID 2284328; active = hit-call score of the fitted dose curve at least 0.9, where 1 is the maximum)
Procedure, shortened: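 Human iPSC-derived cardiomyocytes (donor 1434) were exposed to 0.2, 1, 10 and 100 uM compound in 0.5% DMSO for 90 min at 37C. Ca2+-dye fluorescence gave average peak frequency; POD is EC95, a 95% beat-rate drop versus DMSO.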

[4] = system: Brachyury (BRA) Protein Expression, Deisenroth Lab, TBXT (gene 6862); assay: CCTE_Deisenroth_DEVTOX-GLR_legacy_Bra: (Legacy) CCTE's DevTox GLR-Endo Assay Evaluation of Brachyury (BRA) Protein Expression, Deisenroth Lab (AID 2284329)
Procedure, shortened: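 RUES2-GLR human pluripotent cells differentiated 48 h with two 24-h-interval chemical exposures (1 nM - 200 uM, 10 points); fixed, nuclear-stained, imaged. Bra+ cell percentage (intensity 5x BMAD above pluripotent control median) fitted relative to 0.2% DMSO.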

[5] = CCTE_Deisenroth_DEVTOX-GLR_legacy_CellCount: (Legacy) Viability Assessment in CCTE's DevTox GLR-Endo Assay, Deisenroth Lab (AID 2284331); settings: actives raise or lower the signal
Procedure, shortened: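 RUES2-GLR human pluripotent cells were seeded 24 h, then differentiated 48 h with two compound doses at 24 h intervals (10-point, 1 nM - 200 uM). Fixed nuclei were imaged and counted; bidirectional fitting versus 0.2% DMSO.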

SRD5A2 (gene 6716) = assay: CCTE_Deisenroth_5AR_NBTE_ratio: CCTE's 5alpha-reductase NanoBRET Target Engagement Assay - Ratio, Deisenroth Lab (AID 2284322); settings: actives raise or lower the signal
Procedure, shortened: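 Reverse-transfect HEK293T with pNLF1-C-SRD5A2, express 20 h. Pre-incubate cells with chemical 3 h (8-point series, 10 nM - 29.9 uM, duplicate). Add testosterone tracer, 2 h more. Add substrate/inhibitor, read donor and acceptor emission.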

IYD (gene 389434) = assay: CCTE_GLTED_hIYD: CCTE's human Iodotyrosine Deiodinase (xIYD) Inhibition Assay, Great Lakes Toxicology and Ecology Division (GLTED) Lab (AID 2284317; active = hit-call score of the fitted dose curve at least 0.9, where 1 is the maximum;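 also: cell-free human IYD enzyme made in baculovirus insect cells; iodide freed from monoiodotyrosine measured by cerium arsenite color change at 420 nm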)
Procedure, shortened: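 First, recombinant human IYD (baculovirus-insect cells), MIT and chemical incubated 3 h. Next, iodide isolated on Dowex. Finally, Sandell-Kolthoff rate read at 420 nm, with platewise normalization to MNT and solvent controls.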

[6] = CCTE_Mundy_HCI_iCellGluta_NOG_NeuriteLength: CCTE's Neurite Outgrowth Assay in iCellGluta cells for Neurite Length, Mundy Lab (AID 2284318; active = hit-call score of the fitted dose curve at least 0.9, where 1 is the maximum)
Procedure, shortened: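 Automated high-content imaging of betaIII-tubulin (Alexa Fluor-488) and Hoechst-stained cells gave neurite length, normalized to the DMSO baseline.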

[7] = IUF_NPC2-5_cytotoxicity_120hr: Cytotoxicity Assessment at 120 hours in the Leibniz Research Institute for Environmental Medicine (IUF) Neural Progenitor Cell Migration and Differentiation Assay (NPC2-5) (AID 2284307; active = hit-call score of the fitted dose curve at least 0.9, where 1 is the maximum)
Procedure, shortened: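 Sphere plating starts differentiation and exposure together at day 0. Compound solution is half-replaced on day 3. At 120 h, medium supernatant is taken for an LDH membrane-integrity read based on resazurin reduction to resorufin fluorescence.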

[8] = IUF_NPC2-5_cell_number_120hr: Cell Number Assessment at 120 hours in the Leibniz Research Institute for Environmental Medicine (IUF) Neural Progenitor Cell Migration and Differentiation Assay (NPC2-5) (AID 2284308);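 also: count of Hoechst-stained nuclei in migration zone around plated human neural progenitor spheres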
Procedure, shortened: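 hNPC spheres, one per well, PDL/laminin, N2 medium, 37C, 5% CO2. Dosing day 0 → half-medium change with fresh compound day 3 → fix 120 h. Readout: Hoechst+ nuclei count, migration area; 7 concentrations plus solvent control.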

[9] = IUF_NPC2-5_viability_120hr: Viability Assessment at 120 hours in the Leibniz Research Institute for Environmental Medicine (IUF) Neural Progenitor Cell Migration and Differentiation Assay (NPC2-5) (AID 2284312)
Procedure, shortened: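 Human fetal (GW 16-19) neural progenitor spheres of 0.3 mm were plated on poly-D-lysine/laminin in N2 differentiation medium and exposed from day 0 for 120 h, with half-medium refresh at day 3. Viability was read as alamar blue resazurin-to-resorufin fluorescence against DMSO.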

[10] = VALA_TUBIPS_Antagonist_TubuleLength: VALA Sciences human iPS-derived Endothelial Tubule Formation (TUBIPS) Antagonist Assay (AID 2284313; active = hit-call score of the fitted dose curve at least 0.9, where 1 is the maximum)
Procedure, shortened: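 Cells grown 3 days with 10 ng/ml VEGF, then exposed to compounds in VEGF medium for another 3 days. After fixation, nuclear stain and CD31 immunofluorescence imaging gave mean total tubule length against 0.1% DMSO; suramin (100 uM) inhibition control.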

[11] = IUF_NPC1_cytotoxicity_72hr: Cytotoxicity Assessment at 72 hours in the Leibniz Research Institute for Environmental Medicine (IUF) Neural Progenitor Cell Proliferation Assay (NPC1) (AID 2284332; active = hit-call score of the fitted dose curve at least 0.9, where 1 is the maximum;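 also: rising LDH signal means more cytotoxicity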)
Procedure, shortened: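 hNPC spheres (fetal brain, gestational week 16-19) grown under proliferative EGF/FGF conditions, pH 7.2-7.6, were treated continuously for 72 h. Cytotoxicity came from LDH-coupled resazurin fluorescence in each well's supernatant.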

[12] = VALA_TUBHUV_Antagonist_CellCount: Viability Assessment in the VALA Sciences human Umbilical Vein Endothelial Tubule Formation (TUBHUV) Antagonism Assay (AID 2284310; active = hit-call score of the fitted dose curve at least 0.9, where 1 is the maximum)
Procedure, shortened: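 HUVEC co-cultured with HDF (1:3) 3 days in 10 ng/ml VEGF, then 3 days with compounds in VEGF medium. Fixed, nuclear stain and CD31 immunofluorescence, imaged; cell counts fitted versus 0.1% DMSO, loss of signal read as lower viability.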

[13] = VALA_TUBIPS_Agonist_TubuleLength: VALA Sciences human iPS-derived Endothelial Tubule Formation (TUBIPS) Agonism Assay (AID 2284311; active = hit-call score of the fitted dose curve at least 0.9, where 1 is the maximum)
Procedure, shortened: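 Human iPS-derived endothelial cells were exposed to compound for 72 h. Tubule formation was imaged by high-content fluorescence and scored as gain of signal relative to DMSO vehicle (agonist mode).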

[14] = VALA_MIGHUV2_CellCount: Viability Assessment in the VALA Sciences human Umbilical Vein Endothelial Cell Migration (MIGHUV) Assay, Area of Scratch Wound after Recovery (AID 2284314; active = hit-call score of the fitted dose curve at least 0.9, where 1 is the maximum)
Procedure, shortened: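 Scratch-wounded HUVEC monolayers received test chemical within 30 min, 6-point concentration response in triplicate, 0.1 % DMSO vehicle. After 24 h wound recovery, fixed cells were Hoechst-stained and nuclei imaged; loss of signal versus DMSO indicates reduced viability.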

[15] = VALA_MIGHUV2_Bcatenin: VALA Sciences human Umbilical Vein Endothelial Cell Migration (MIGHUV) Assay, Nuclear Translocation of beta-Catenin after Recovery (AID 2284315; active = hit-call score of the fitted dose curve at least 0.9, where 1 is the maximum)
Procedure, shortened: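 HUVEC (4000 cells/well) scratch-wounded, dosed within 30 min over 6 concentrations in triplicate, recovered 24 h. After fixation, Hoechst and anti-beta-catenin immunofluorescence imaged for nuclear CTNB. Gain of signal versus 0.1% DMSO.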

[16] = VALA_MIGHUV2_WoundArea: VALA Sciences human Umbilical Vein Endothelial Cell Migration (MIGHUV) Assay, Area of Scratch Wound after Recovery (AID 2284316; active = hit-call score of the fitted dose curve at least 0.9, where 1 is the maximum)
Procedure, shortened: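 HUVEC seeded at 9000 cells/well, scratched after 24 h; test chemical added within 30 min, 6-point concentration response in triplicate (0.1% DMSO vehicle). After 24 h wound recovery, cells fixed and Hoechst-stained nuclei in wound area imaged; Cytochalasin D reference control.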

[17] = VALA_TUBHUV_Antagonist_TubuleLength: VALA Sciences human Umbilical Vein Endothelial Tubule Formation (TUBHUV) Antagonism Assay (AID 2284325; active = hit-call score of the fitted dose curve at least 0.9, where 1 is the maximum)
Procedure, shortened: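 HUVEC–HDF co-culture (1:3) pre-grown 3 days with 10 ng/ml VEGF, then 3 days with compound plus VEGF. Fixed, nuclear and CD31 stained; total tubule length by imaging versus 0.1% DMSO; suramin 100 uM positive control.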

[18] = VALA_MIGHUV1_ScratchOnly_CellCount: Viability Assessment in the VALA Sciences human Umbilical Vein Endothelial Cell Migration (MIGHUV) Assay, Scratch Wound Inhibited Recovery (AID 2284327; active = hit-call score of the fitted dose curve at least 0.9, where 1 is the maximum)
Procedure, shortened: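 HUVEC scratched after 24 h culture, chemical added within 30 min at 6 concentrations in triplicate (0.1% DMSO vehicle). After 24 h recovery, fixed cells were counted by Hoechst nuclear imaging in the wound area.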

Nc1ccc(Nc2ccccc2)cc1
AC50 [1]: 28.3 µM (active)
AC50 [2]: 31.5 µM (active)

NC(=O)NO
outcome [3]: inactive
outcome [4]: inactive
AC50 [5]: 64.7 µM (active)

O=C(O)c1cc(N=Nc2ccc(S(=O)(=O)Nc3ccccn3)cc2)ccc1O
outcome [1]: inactive
outcome [2]: inactive
AC50 (SRD5A2 (gene 6716)): 58.5 µM (active)
outcome [4]: inactive
outcome [5]: inactive

Nc1nc2ncc(CNc3ccc(C(=O)N[C@@H](CCC(=O)O)C(=O)O)cc3)nc2c(=O)[nH]1
outcome [5]: inactive

O=C(OC[C@H]1O[C@@H](OC(=O)c2cc(O)c(O)c(OC(=O)c3cc(O)c(O)c(O)c3)c2)[C@H](OC(=O)c2cc(O)c(O)c(OC(=O)c3cc(O)c(O)c(O)c3)c2)[C@@H](OC(=O)c2cc(O)c(O)c(OC(=O)c3cc(O)c(O)c(O)c3)c2)[C@@H]1OC(=O)c1cc(O)c(O)c(OC(=O)c2cc(O)c(O)c(O)c2)c1)c1cc(O)c(O)c(OC(=O)c2cc(O)c(O)c(O)c2)c1
AC50 (IYD (gene 389434)): 13.3 µM (active)
outcome [1]: inactive
outcome [2]: inactive
outcome (SRD5A2 (gene 6716)): inactive

CC[C@H](C)C(=O)O[C@H]1C[C@@H](C)C=C2C=C[C@H](C)[C@H](CC[C@@H]3C[C@@H](O)CC(=O)O3)[C@H]21
AC50 [4]: 37.6 µM (active)
AC50 [5]: 2.83 µM (active)

CC[C@H]1OC(=O)[C@H](C)[C@@H](O[C@H]2C[C@@](C)(OC)[C@@H](O)[C@H](C)O2)[C@H](C)[C@@H](O[C@@H]2O[C@H](C)C[C@H](N(C)C)[C@H]2O)[C@](C)(O)C[C@@H](C)C(=O)[C@H](C)[C@@H](O)[C@]1(C)O
outcome [6]: inactive
outcome [1]: inactive
outcome [2]: inactive
outcome (SRD5A2 (gene 6716)): inactive

CCOC(=O)c1ccc(C2CCC(NC[C@H](O)COc3ccc(O)c(NS(C)(=O)=O)c3)CC2)cc1 (stereo partly drawn)
AC50 [1]: 62.7 µM (active)
AC50 [2]: 50 µM (active)
AC50 (SRD5A2 (gene 6716)): 79.2 µM (active)

CN(C)c1ccc(N=NS(=O)(=O)O)cc1
AC50 (IYD (gene 389434)): 47.9 µM (active)
outcome [1]: inactive
outcome [2]: inactive
AC50 (SRD5A2 (gene 6716)): 64.2 µM (active)

Cn1c(=O)c2c(ncn2C)n(C)c1=O
outcome [5]: inactive

CCCCCCc1ccc(O)cc1O
outcome [3]: inactive

C[C@](N)(Cc1ccc(O)c(O)c1)C(=O)O
outcome [4]: inactive
outcome [5]: inactive

O=P(OC(CCl)CCl)(OC(CCl)CCl)OC(CCl)CCl
outcome [7]: inactive
outcome [8]: inactive
outcome [9]: inactive
outcome [10]: inactive
outcome [6]: inactive
outcome [11]: inactive

CCOc1cccc(-n2cc(C(=O)N3CCN(c4cc(C(=O)O)c5ccccc5c4)CC3)nc2-c2ccc(C)cc2)c1
AC50 (IYD (gene 389434)): 116 µM (active)

CC(C)c1cccc(C(C)C)c1N1C(=O)c2ccc(O)cc2C1=O
outcome [12]: inactive
outcome [13]: inactive
AC50 [10]: 10.3 µM (active) and 72.7 µM (active)
AC50 [14]: 85.8 µM (active)
AC50 [15]: 17.4 µM (active) and 53.1 µM (active)
AC50 [16]: 17.8 µM (active) and 74 µM (active)
AC50 [17]: 10.7 µM (active) and 50 µM (active)
AC50 [18]: 11.7 µM (active)

CCC(C)(C)C(=O)O[C@H]1C[C@@H](C)C=C2C=C[C@H](C)[C@H](CC[C@@H]3C[C@@H](O)CC(=O)O3)[C@H]21
outcome [1]: inactive
outcome [2]: inactive
outcome (SRD5A2 (gene 6716)): inactive

O=C1CCC(N2C(=O)c3ccccc3C2=O)C(=O)N1 (stereo not drawn)
outcome [3]: inactive
outcome [4]: inactive
outcome [5]: inactive
